# Measured values published in the supplement of paper PMC4371806.
# Over roughly 2,300 compounds, “plate-normalized OD600 growth (mean of duplicates)” has its median near 0.29; the lowest 2% begin near 0.22. Only a selection was taken, and the lowest values are over-represented in it overall.
# System: Escherichia coli BW25113
# Test: plate-normalized OD600 growth (mean of duplicates) (OD600 (normalized)); higher = more growth (less inhibition)
# Details: 10 µM
# Description: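 E. coli BW25113 in LB (100 µl, 96-well, no shaking) was exposed to 10 µM of each compound from a ~30,000-member library and grown at 37°C for 24 h or 15°C for 48 h, in duplicate. Growth was read as OD600 and the duplicate ODs were normalized across screening plates to correct plate-to-plate variation. Hits were >3σ below the mean OD600 at 15°C and <2σ below the mean at 37°C.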
SMILES,"plate-normalized OD600 growth (temperature: 15°C, 48 h)","plate-normalized OD600 growth (temperature: 37°C, 24 h)"
CSCCC(NC(=O)c1ccccc1)C(=O)OCC(=O)Nc1ccccc1C#N (stereo not given),0.236,0.619
COc1ccccc1Oc1ccc(C(F)(F)F)cc1NC(=O)NC(=O)c1ccccc1F,0.265,0.619
O=C(COc1ccccc1[N+](=O)[O-])Nc1ccccn1,0.24,0.619
COc1ccc(C(=O)[C@@H]2[C@@H](c3cccs3)C(C#N)(C#N)[C@H]3C=Cc4ccccc4N23)cc1,0.251,0.63
Cc1sc(NC(=O)c2cc3ccccc3oc2=O)nc1-c1ccc(-c2ccccc2)cc1,0.253,0.625
CCCCOc1cc(C(=O)O)ccc1OC,0.261,0.64
O=C(COc1ccc(C(F)(F)F)cc1[N+](=O)[O-])Nc1cccc(C(F)(F)F)c1,0.264,0.633
Cc1cccc(C2(c3cccc(C)c3)CC2C(=O)Nc2ccc(C#N)cc2)c1 (stereo not given),0.232,0.597
CCOC(=O)c1c(N)oc2c(-c3ccc(C)c(Cl)c3)c3c(C(=O)OCC)c(N)oc3cc12,0.218,0.622
CC(Oc1ccccc1)C(=O)Nc1ccc(Cl)cc1 (stereo not given),0.222,0.64
O=C(O)c1ccc(Br)c(NC(=O)C2C3C=CC(C3)C2C(=O)O)c1 (stereo not given),0.248,0.604
O=C1NC(=O)c2cc(-c3ccc([N+](=O)[O-])cc3)ccc21,0.241,0.631
O=C(NNC(=O)c1ccccc1OCc1ccccc1)c1ccc(Cl)c(Cl)c1,0.216,0.606
O=C1C=C(Cl)CC(c2ccc(C(F)(F)F)cc2)C1 (stereo not given),0.243,0.607
CC(=O)C1=C(Nc2ccc(C)cc2)CC(C)(O)C(C(C)=O)C1c1ccc(F)cc1 (stereo not given),0.208,0.598
Cc1ccc(NC(=O)Nc2ccc(C)c(NC(=O)Nc3ccc(C)cc3)c2)cc1,0.242,0.578
N/C(=N\OC(=O)c1ccno1)c1ccc(C(F)(F)F)cc1,0.253,0.612
CC(=O)C1C(=O)CC(C)(O)C(C(C)=O)C1c1ccc(Br)cc1 (stereo not given),0.25,0.616

SMILES,"plate-normalized OD600 growth (temperature: 15°C, 48 h)","plate-normalized OD600 growth (temperature: 37°C, 24 h)"
CSc1ccc(/C=C2\N=C(c3ccccc3)N(c3ccc(C(=O)Nc4ccc(Br)cc4)cc3)C2=O)cc1,0.257,0.649
O=C(CNC(=O)C(c1ccccc1)c1ccccc1)N/N=C/c1ccc(-c2ccc(Cl)c(Cl)c2)o1,0.238,0.611
O=C(Nc1ccc(S(=O)(=O)Nc2cccc(Cl)c2Cl)cc1)C1COc2ccccc2O1 (stereo not given),0.262,0.62
CCOc1ccc(NC(=O)CC2S/C(=N\N=C\c3ccc(C)s3)NC2=O)cc1 (stereo not given),0.222,0.624
N#CC1=C2N=C(N)c3c(sc4c3CCCC4)N2C2=C(C(=O)CCC2)C1c1cccnc1 (stereo not given),0.246,0.624
O=C(NC(=S)Nc1ccc(Cc2ccncc2)cc1)c1cccc2ccccc12,0.259,0.614
O=C(NC1Cc2ccccc2C1)c1cncc(Br)c1,0.281,0.658
CCOc1ccc(-n2nc3ccc(NC(=O)COc4ccccc4C)cc3n2)cc1,0.235,0.616
Cc1nc(Nc2ccc(F)cc2)c2oc3ccccc3c2n1,0.245,0.613
Cc1cc(C=Nc2ccc(Cl)c(O)c2)c(C)n1-c1ccc(Cl)cc1,0.248,0.605
COc1cc2c(cc1OC)C(C)N(S(=O)(=O)c1cn(C)c(C)n1)CC2 (stereo not given),0.245,0.611
CC1CCN(CCC(=O)Nc2ccc(Cl)cc2)CC1,0.261,0.643
O=C(COc1ccc(/C=N/NC(=O)CO)cc1)NCC1CCCO1 (stereo not given),0.227,0.668
COc1cc(NC(=S)N2CCN(c3ccccc3OC)CC2)c(OC)cc1Cl,0.231,0.614
COc1ccc(OC)c(NC(=O)c2ccc(N3C(=O)/C(=C/c4ccc(Cl)cc4)N=C3c3ccccc3)cc2)c1,0.216,0.634
O=C(CC1(O)C(=O)C=C(c2ccccc2)N1N=C(c1ccccc1)c1ccccc1)c1ccccc1 (stereo not given),0.242,0.588
CCc1c(C)nc2cc(-c3ccc(Cl)cc3)[nH]n2c1=O,0.214,0.632
